Results taken from PubChem BioAssay.
Where “and” joins values, the source holds several entries; their conditions need not be identical. Equal values may be shown once. Where a structure was tested more than once in an assay, its records may differ in their call. Calls of active or inactive are those of the source.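 The calls were made as follows, unless noted: active = thallium flux through the channel raised or lowered by more than 3 SD from vehicle-only wells, actives on both sides; inactive = the rest.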

Key:
[1] = stimulators of nuclear beta-catenin in C2C12, primary screen, imaging, WNT3A-conditioned medium, mouse C2C12, NPC library (AID 1117326; in the data active = nuclear beta-catenin stimulation mostly above about 4.2%, no sharp cut-off; inactive = mostly below about 10%); details: stronger effect = higher value
[2] = stimulators of insulin release from INS-1E, primary screen, cell-based, 5 mM glucose, NPC library (AID 1117329;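 active = compound raises insulin release from rat beta cells at 5 mM glucose, no numeric limit stated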); details: rat INS-1E insulin secretion, at 10 µM, stronger effect = higher value
[3] = growth inhibition of GSK3B-pretreated HCT116 cells – cell-based, CellTiter-Glo, 0.2 to 20 µM (AID 1117336;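 active = compounds lowering colon cancer cell viability after pretreatment blocking the GSK3B kinase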); details: HCT116 viability after GSK3B inhibitor, at 20 µM, stronger effect = higher value
[4] = inhibition of endothelial tube formation, primary screen, imaging, VEGF stimulated, CD31 staining, tube area, NPC library (AID 1117340;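 active = compound that reduces growth-factor-driven endothelial tube area in a mixed cell culture, no cutoff stated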); details: VEGF-stimulated ADSC/ECFC co-culture, at 10 µM, stronger effect = higher value
[5] = glucagon-like peptide 1 release enhancers, primary assay, NCI-H716 cell line, NPC library (AID 1117341;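 active = compound raises GLP1 secretion from the human gut endocrine cells, with no numeric limit stated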); details: NCI-H716 cells, at 10 µM, stronger effect = higher value
[6] = HCT116 colon cancer cell growth inhibition, primary screen, CellTiter-Glo luminescence, NPC library (AID 1117342;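 active = compounds that lower survival of HCT116 colon cancer cells in the luminescence readout, no numeric limit stated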); details: at 20 µM (top of the series)
[7] = CellTiter-Glo luminescent readout of SW480 viability loss, NPC library primary (AID 1117343;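 active = compounds that lower viability of the colon cancer cells in the luminescence readout, with no numeric limit stated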); details: CellTiter-Glo luminescence; at 20 µM (top of the series)
[8] = decreased DLD-1 cellular survival, CellTiter-Glo luminescent readout, NPC compound collection, primary HTS (AID 1117346;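 active = compounds that lower survival of DLD-1 colon cancer cells in the luminescence readout, no cutoff given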); details: DLD-1 viability, CellTiter-Glo luminescence; at 20 µM (top of the series)
[9] = biological target: 6-phosphogluconate dehydrogenase, decarboxylating (Homo sapiens) (UniProt P52209); assay: 6PGD enzyme inhibitors, primary screen, biochemical, human, recombinant enzyme, NADPH absorbance (AID 1159550;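 active = at least 20% inhibition of 6-phosphogluconate dehydrogenase activity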); details: recombinant 6PGD, NADPH absorbance 341 nm; at 10 µM; stronger effect = higher value
6-phosphogluconate dehydrogenase, decarboxylating (Homo sapiens), sequence (P52209 whole entry, looked up): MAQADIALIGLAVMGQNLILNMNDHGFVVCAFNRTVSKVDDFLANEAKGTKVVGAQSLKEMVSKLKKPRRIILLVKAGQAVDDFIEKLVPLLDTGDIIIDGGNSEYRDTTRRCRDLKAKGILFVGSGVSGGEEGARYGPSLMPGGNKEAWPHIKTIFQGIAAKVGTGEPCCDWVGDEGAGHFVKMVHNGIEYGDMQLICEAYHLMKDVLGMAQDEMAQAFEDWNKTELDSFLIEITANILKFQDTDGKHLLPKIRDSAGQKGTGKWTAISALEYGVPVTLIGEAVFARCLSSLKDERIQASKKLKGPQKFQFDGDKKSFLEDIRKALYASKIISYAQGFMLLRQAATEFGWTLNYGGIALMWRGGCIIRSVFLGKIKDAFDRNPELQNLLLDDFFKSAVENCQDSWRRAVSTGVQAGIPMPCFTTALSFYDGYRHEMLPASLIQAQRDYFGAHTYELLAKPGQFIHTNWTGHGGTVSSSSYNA

[10] = differential killing of epithelial or mesenchymal cells, primary screen, imaging, PC-3E GFP, TEM4-18 mCherry, co-culture (AID 1345086;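 active = compounds killing one labelled cell type while sparing the other, by normalised counts and ratio limits, not self-fluorescent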;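 as to all read-outs here: cells exposed to compound for 72 h before imaging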;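 as to red/green cell ratio (normalised): normalised mesenchymal count divided by normalised epithelial count so high means epithelial killing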); details: imaging cell counts, at 1 µM; for red/green cell ratio (normalised): actives lie on both sides, counts scaled to control wells, 1 = unselective
[11] = biological target: NAD(+) hydrolase SARM1 (Homo sapiens) (UniProt Q6SZW1); assay: SARM1 TIR NADase inhibitors, cell lysate, NAD-Glo luminescence (AID 1508614;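 active = compound whose remaining NAD level is above about 45 nM, limit read from the data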;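 also: higher remaining NAD means stronger inhibition of SARM1 NADase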); details: SAM-TIR HEK293T lysate NADase, at 1 µM, stronger effect = higher value
NAD(+) hydrolase SARM1 (Homo sapiens), sequence (Q6SZW1 whole entry, looked up, the tested form may be a part): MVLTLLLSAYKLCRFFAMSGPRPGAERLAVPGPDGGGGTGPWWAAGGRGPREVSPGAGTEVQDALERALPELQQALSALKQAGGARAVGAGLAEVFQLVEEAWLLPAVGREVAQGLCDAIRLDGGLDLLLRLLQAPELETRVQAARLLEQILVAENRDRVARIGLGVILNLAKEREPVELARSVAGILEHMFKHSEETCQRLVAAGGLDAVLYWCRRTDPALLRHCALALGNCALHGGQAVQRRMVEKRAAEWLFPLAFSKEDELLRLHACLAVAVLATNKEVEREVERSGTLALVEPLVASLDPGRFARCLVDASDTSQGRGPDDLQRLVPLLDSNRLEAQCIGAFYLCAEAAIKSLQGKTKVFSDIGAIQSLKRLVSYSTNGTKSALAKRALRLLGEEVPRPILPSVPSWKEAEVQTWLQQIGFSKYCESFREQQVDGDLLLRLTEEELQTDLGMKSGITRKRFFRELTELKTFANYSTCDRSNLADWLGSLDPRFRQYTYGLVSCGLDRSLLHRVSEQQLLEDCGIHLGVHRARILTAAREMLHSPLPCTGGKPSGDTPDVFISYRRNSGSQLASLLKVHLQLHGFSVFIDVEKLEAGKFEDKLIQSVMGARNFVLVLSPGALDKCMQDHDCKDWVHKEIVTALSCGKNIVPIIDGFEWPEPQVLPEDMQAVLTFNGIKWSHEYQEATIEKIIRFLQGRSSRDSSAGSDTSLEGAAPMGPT

[12] = biological target: Mitogen-activated protein kinase 7 (Homo sapiens) (UniProt Q13164); assay: ERK5 transactivation activators in reporter cells, primary screen, cell-based, HTS (AID 1508626;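 active = luciferase signal above three times the same-plate solvent-only control wells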;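 also: luciferase driven by Gal4-ERK5 fusion binding five Gal4 sites before minimal TATA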); details: HeLa Gal4-ERK5 transactivation, 18 h, at 5 µM, stronger effect = higher value
Mitogen-activated protein kinase 7 (Homo sapiens), sequence (Q13164 whole entry, looked up, the tested form may be a part): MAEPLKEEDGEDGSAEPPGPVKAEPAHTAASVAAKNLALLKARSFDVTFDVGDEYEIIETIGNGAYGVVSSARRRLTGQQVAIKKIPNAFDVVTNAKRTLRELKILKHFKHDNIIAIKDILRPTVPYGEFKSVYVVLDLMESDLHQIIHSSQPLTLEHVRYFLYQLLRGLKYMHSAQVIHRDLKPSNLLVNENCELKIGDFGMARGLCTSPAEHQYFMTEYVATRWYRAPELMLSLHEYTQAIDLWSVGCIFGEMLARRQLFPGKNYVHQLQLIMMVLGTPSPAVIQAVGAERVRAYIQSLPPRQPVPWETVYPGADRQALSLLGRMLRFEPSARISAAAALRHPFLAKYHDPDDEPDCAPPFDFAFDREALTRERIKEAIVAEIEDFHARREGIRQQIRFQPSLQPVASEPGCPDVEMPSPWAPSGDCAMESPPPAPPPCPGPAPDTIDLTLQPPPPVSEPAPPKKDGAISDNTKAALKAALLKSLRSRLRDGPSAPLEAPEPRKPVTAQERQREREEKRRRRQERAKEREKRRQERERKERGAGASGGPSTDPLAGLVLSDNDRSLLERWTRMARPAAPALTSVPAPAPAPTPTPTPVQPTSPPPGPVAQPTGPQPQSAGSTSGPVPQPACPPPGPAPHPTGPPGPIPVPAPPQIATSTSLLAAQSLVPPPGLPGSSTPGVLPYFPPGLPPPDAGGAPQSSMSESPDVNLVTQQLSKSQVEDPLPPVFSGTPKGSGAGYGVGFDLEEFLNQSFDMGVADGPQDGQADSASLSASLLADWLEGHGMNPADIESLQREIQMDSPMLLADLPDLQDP

F380Y = assay: modulators of BK channel variants, profiling panel, selectivity assay, cell-based, U2OS BacMam, thallium flux, beta subunits (AID 1259406); details: at 30 µM;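 also: initial slope of Thallos dye fluorescence rise after thallium is added; log ratio against the mean of 0.3% DMSO vehicle wells on the same plate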
F380Y/beta2Delta = assay: as above; details: at 30 µM
[13] = biological target: Calcium-activated potassium channel subunit alpha-1 (Homo sapiens) + Leucine-rich repeat-containing protein 26 (Homo sapiens) (UniProt Q12791+Q2I0M4); assay: as above; details: F380Y/Slo1WT/gamma1, at 30 µM
Calcium-activated potassium channel subunit alpha-1 (Homo sapiens) + Leucine-rich repeat-containing protein 26 (Homo sapiens), sequence (Q2I0M4 whole entry, looked up, one chain of several): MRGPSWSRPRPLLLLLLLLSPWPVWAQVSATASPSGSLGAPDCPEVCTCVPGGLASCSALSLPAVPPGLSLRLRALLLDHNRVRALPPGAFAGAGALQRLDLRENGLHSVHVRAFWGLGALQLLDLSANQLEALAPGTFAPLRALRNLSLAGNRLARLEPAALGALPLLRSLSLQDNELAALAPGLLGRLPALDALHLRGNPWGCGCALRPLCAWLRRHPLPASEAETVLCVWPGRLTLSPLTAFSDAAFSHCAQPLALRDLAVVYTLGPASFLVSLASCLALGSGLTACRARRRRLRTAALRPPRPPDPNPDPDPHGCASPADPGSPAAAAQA

[14] = tested on: Hepatitis C virus NS3 helicase; assay: HCV NS3 helicase inhibitors, primary screen, biochemical, fluorescence polarization, NIH Clinical Collection (AID 743270; call rule not given here); details: NS3 helicase binding to Cy5-dT15 DNA, stronger effect = higher value, concentration not given here
[15] = biological target: Single-stranded DNA-binding protein (Escherichia coli (strain K12)) (UniProt P0AGE0); assay: E. coli SSB displacement from DNA, counter-screen for HCV NS3 helicase inhibitor project, biochemical, fluorescence polarization, NIH Clinical Collection (AID 743271; in the data active = inhibition above about 28%); details: stronger effect = higher value, concentration not given here
[16] = fluorescence interference in NS3h assay format, artefact control for HCV NS3 helicase inhibitor project, biochemical, NIH Clinical Collection (AID 743272; call rule not given here;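 also: HCV NS3 helicase with a Cy5 labelled single stranded DNA probe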); details: fluorescence interference counterscreen, stronger effect = lower value
[17] = sensitizers of A549 cells to miR-34 induction, primary screen, imaging, A549 dox-inducible miR-34, nuclei and caspase counts (AID 1347080;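 active = compounds whose cell count with miR-34 switched on is under 0.7 times the count with it off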); details: A549 miR-34 inducible, Hoechst nuclei count, 48 h
[18] = survival rescue of mitochondrial mutant cells in low glucose, primary screen, MELAS cybrids, Rieske KO mouse fibroblasts, CellTiter-Glo (AID 1508586;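 active = mean z-score across replicates of 1.96 or higher in either the MELAS or the Rieske mutant cell line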;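 also: z relative to plate mean and SD of compound and empty wells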)
[19] = measured here: epithelial PC-3E GFP cell survival
[20] = measured here: mesenchymal TEM4-18 mCherry cell survival
[21] = stronger effect = lower value, cell number ratio, induced over uninduced
[22] = measured here: relative caspase fold change +Dox/-Dox
[23] = measured here: total cells with miR-34 induction, stronger effect = lower value
[24] = measured here: total cells without miR-34 induction
[25] = MELAS cybrid survival, CellTiter-Glo 48 h, stronger effect = higher value
[26] = Rieske KO mouse fibroblast survival, CellTiter-Glo 72 h

CCn1cc(C(=O)O)c(=O)c2cc(F)c(N3CCN(C)CC3)cc21
1.13: normalised cell number [10, 19]
inactive: nuclear beta-catenin stimulation ([1]; at 10 µM) 3.6% | insulin secretion stimulation [2] -0.5% | viability decrease [3] -12.5% | tube area decrease [4] 25.6% | GLP1 secretion stimulation [5] 3.5% | inhibition of viability [6] -14.7% | viability decrease (inhibition) [7] -27.3% | viability decrease (inhibition) [8] -10.3% | inhibition [9] 5% | red/green cell ratio (normalised) [10] 1.22 | remaining NAD [11] 10 nM | luciferase signal [12] 56 AU | log fold change Tl+ flux (F380Y) -0.0273 | log fold change Tl+ flux (F380Y/beta2Delta) -0.0112 | log fold change Tl+ flux [13] -0.0628
1.2%: nuclear beta-catenin stimulation ([1]; stimulation, at 2 µM)
1.38: normalised cell number [10, 20]

Cc1ncc([N+](=O)[O-])n1CC(C)O (stereo not given)
9820 and 10000 and 10600: cell count [17, 24]
1.13: normalised cell number [10, 19]
inactive: inhibition [14] 5.15% | inhibition [15] 6.83% | fluorescence ratio [16] 1 | nuclear beta-catenin stimulation ([1]; at 10 µM) 3.5% | insulin secretion stimulation [2] -0.9% | viability decrease [3] -3.45% | tube area decrease [4] -13.6% | GLP1 secretion stimulation [5] 4.1% | inhibition of viability [6] -0.3% | viability decrease (inhibition) [7] 5.3% | viability decrease (inhibition) [8] -0.75% | inhibition [9] -1.51% | red/green cell ratio (normalised) [10] 0.83 | fold change [17, 21] 0.961 and 0.91 | z-score [18, 25] -0.319 and 0.295 and -0.342 | remaining NAD [11] 10 nM | luciferase signal [12] 40 AU | log fold change Tl+ flux (F380Y) -0.058 | log fold change Tl+ flux (F380Y/beta2Delta) -0.00369 | log fold change Tl+ flux [13] -0.0293
1.6%: nuclear beta-catenin stimulation ([1]; stimulation, at 2 µM)
0.94: normalised cell number [10, 20]
0.828 and -0.245 and -0.0796: z-score [18, 26]
9430 and 9630 and 9650: cell count [17, 23]
1.68 and 0.635 and 1.41: fold change [17, 22]

O=S(=O)(O)CCS
inactive: inhibition [14] -2.27% | inhibition [15] -2.76% | fluorescence ratio [16] 1 | nuclear beta-catenin stimulation ([1]; at 10 µM) 1.9% | insulin secretion stimulation [2] 1.6% | viability decrease [3] 4.9% | tube area decrease [4] 11.9% | GLP1 secretion stimulation [5] 2.6% | inhibition of viability [6] -4.57% | viability decrease (inhibition) [7] -2.4% | viability decrease (inhibition) [8] -8.8% | inhibition [9] 6.93% | red/green cell ratio (normalised) [10] 1 | fold change [17, 21] 0.934 and 0.882 | z-score [18, 25] -0.16 and 0.426 | remaining NAD [11] 10 nM | luciferase signal [12] 20 AU | log fold change Tl+ flux (F380Y) -0.0468 | log fold change Tl+ flux (F380Y/beta2Delta) 0.0371 | log fold change Tl+ flux [13] 0.0089
1.08: normalised cell number [10, 19]
9790 and 9090 and 11400: cell count [17, 23]
1.8%: nuclear beta-catenin stimulation ([1]; stimulation, at 2 µM)
3.36 and 0.596 and 4.13: fold change [17, 22]
1.09: normalised cell number [10, 20]
10500 and 9730 and 12900: cell count [17, 24]
0.659 and -0.304: z-score [18, 26]

Cn1cnc([N+](=O)[O-])c1Sc1ncnc2nc[nH]c12
1.13: normalised cell number [10, 19]
inactive: inhibition [14] -3.18% | inhibition [15] -2.76% | fluorescence ratio [16] 0.99 | nuclear beta-catenin stimulation ([1]; at 10 µM) 1.2% | insulin secretion stimulation [2] 0.2% | tube area decrease [4] 29.1% | GLP1 secretion stimulation [5] 4.1% | inhibition [9] 2.32% | red/green cell ratio (normalised) [10] 0.98 | remaining NAD [11] 10 nM | log fold change Tl+ flux (F380Y) -0.0816 | log fold change Tl+ flux (F380Y/beta2Delta) -0.0522 | log fold change Tl+ flux [13] -4.3e-05
active: viability decrease [3] 42% | inhibition of viability [6] 99.5% | viability decrease (inhibition) [7] 77.3% | viability decrease (inhibition) [8] 35.5% | luciferase signal [12] 408 AU
0.8 and 0.138: z-score [18, 26]
0.7%: nuclear beta-catenin stimulation ([1]; stimulation, at 2 µM)
1.11: normalised cell number [10, 20]
0.345 (inactive) and 1.98 (active): z-score [18, 25]
